Measurements taken from PubChem BioAssay AID651871 (Sanford-Burnham Center for Chemical Genomics, 2012).
Several values for one entry are separate records, joined by “and”; a condition that tells them apart may be missing. Equal values may be shown once.

The molecules below were run on H9c2 (assay: protection of cardiomyocytes from stress damage, SAR follow-up, cell-based, panel, H9c2 and HL-1, ATP luminescence, set 2 (AID 651871;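 also: cells exposed to stressor for 2 h before ATP readout; reference of the scale not given here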)). Details: H9c2/HL-1 cardiomyocytes, 2-deoxyglucose stress, with 2-deoxyglucose; run 6, at 79 µM (top of the series).

| Compound | activity (protection/inhibition) |
| --- | --- |
| COc1ccc2nc(-c3cc(OC)c(OC)c(OC)c3)cc(C(=O)NCC(=O)Nc3ccc(C(C)=O)cc3)c2c1 | 91.5% |
| COc1ccc2c(c1OC)C(=O)N1c3ccccc3C(=O)N(Cc3cccc(Cl)c3Cl)C21 (stereo not drawn) | 104% and 66.4% and -6.1% |
| CCOC(=O)c1cccc(NC(=O)CNC(=O)c2cc(-c3cc(OC)c(OC)c(OC)c3)nc3ccccc23)c1 | 73.8% |
